Data: PubChem BioAssay AID651957 (The Scripps Research Institute Molecular Screening Center, 2012)
About 620 (0.17%) of roughly 370,000 compounds were called active. This is one part of a sample in which actives are shown more often than they occur.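 The calls were made as follows: active = inhibition above the mean inhibition of all tested compounds plus 3 SD, set per campaign (cut at about 52% in these data); inactive = the rest.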

Each molecule was assayed against Nuclear receptor coactivator 2 (Homo sapiens) (UniProt Q15596) (assay: decrease of SRC2 fusion reporter luminescence – cell-based, SRC2 inhibitor project, primary screen (AID 651957;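 also: 0% = DMSO treated cells and 100% = cells given Gossypol at 36 µM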)). Conditions: HEK293 GAL4-SRC2 luciferase reporter, at 9 µM, active compounds read high.
Sequence of Nuclear receptor coactivator 2 (Homo sapiens) (Q15596 whole entry, looked up, the tested form may be a part): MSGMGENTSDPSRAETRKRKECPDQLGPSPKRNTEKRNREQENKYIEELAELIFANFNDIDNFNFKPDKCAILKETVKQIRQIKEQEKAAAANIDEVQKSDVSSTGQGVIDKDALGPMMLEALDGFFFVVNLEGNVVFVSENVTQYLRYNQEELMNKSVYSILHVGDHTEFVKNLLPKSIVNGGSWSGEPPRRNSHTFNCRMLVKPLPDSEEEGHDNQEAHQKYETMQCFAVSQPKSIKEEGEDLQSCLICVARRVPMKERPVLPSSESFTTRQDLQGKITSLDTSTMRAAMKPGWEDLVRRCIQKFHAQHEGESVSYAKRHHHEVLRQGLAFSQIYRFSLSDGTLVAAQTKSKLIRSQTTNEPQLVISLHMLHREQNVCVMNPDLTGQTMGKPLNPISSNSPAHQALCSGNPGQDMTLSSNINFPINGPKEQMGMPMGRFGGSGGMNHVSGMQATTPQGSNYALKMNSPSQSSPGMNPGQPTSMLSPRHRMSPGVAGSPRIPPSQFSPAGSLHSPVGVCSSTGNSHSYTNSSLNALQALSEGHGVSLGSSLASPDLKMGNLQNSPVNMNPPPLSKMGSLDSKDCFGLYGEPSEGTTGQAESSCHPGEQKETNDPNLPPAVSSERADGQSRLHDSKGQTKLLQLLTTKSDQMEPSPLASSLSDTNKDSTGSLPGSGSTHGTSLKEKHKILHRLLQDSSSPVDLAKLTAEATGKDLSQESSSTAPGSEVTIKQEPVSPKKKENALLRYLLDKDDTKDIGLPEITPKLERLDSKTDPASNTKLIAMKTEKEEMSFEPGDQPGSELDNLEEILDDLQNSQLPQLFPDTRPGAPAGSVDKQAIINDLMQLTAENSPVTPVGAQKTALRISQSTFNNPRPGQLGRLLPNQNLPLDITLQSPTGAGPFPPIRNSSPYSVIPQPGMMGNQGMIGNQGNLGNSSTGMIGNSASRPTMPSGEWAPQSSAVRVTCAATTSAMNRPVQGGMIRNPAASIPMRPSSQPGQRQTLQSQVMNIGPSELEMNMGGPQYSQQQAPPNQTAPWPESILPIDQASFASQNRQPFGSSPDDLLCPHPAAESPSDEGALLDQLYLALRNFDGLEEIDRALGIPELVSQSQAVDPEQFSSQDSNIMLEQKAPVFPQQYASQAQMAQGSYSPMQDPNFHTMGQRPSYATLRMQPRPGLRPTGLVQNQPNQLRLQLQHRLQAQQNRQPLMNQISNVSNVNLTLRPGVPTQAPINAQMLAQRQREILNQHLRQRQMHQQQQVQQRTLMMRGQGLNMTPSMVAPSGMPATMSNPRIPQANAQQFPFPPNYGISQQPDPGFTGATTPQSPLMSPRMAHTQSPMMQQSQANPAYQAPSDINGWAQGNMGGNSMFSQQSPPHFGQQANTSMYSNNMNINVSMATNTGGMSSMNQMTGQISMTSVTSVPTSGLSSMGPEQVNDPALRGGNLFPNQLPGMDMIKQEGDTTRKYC
In the case of CCC(C)(C(=O)NC1CCCCC1)N(C)C(=O)c1ccc2c(c1)OCO2 (stereo not given), the inhibition is reported as -11.6% (inactive).
In the case of COC(=O)[C@]12C[C@H](CC(=O)N3CCN(C(=O)C4CC4)CC3)C(=O)N(CCC3=CCCCC3)C1=C[C@H](C(C)C)O[C@@H]2C1CC1, the inhibition is reported as -0.28% (inactive).
Cc1ccccc1NC(=O)c1nn(-c2ccc(F)c(F)c2)ccc1=O was tested, and the inhibition was 1.35% (inactive).
O=C(NC(=S)N1CCN(Cc2ccccc2)CC1)c1ccccc1 was tested, and the inhibition was -12.4% (inactive).
COc1cc(F)ccc1-c1cc(C(=O)NCC2CCCCC2)[nH]n1 was tested, and the inhibition was -20% (inactive).
With CC(C)N1CCCCC(NC(=O)c2ccc3ccccc3c2)C1=O (stereo not given) the inhibition was -10% (inactive).
For O=C(Nc1ccccc1Cl)/C(Cl)=C(\Cl)S(=O)c1ccccc1 (stereo not given), the inhibition was 85.5% (active).
With N=c1n(CCc2ccccc2)c2ccccc2n1Cc1ccccc1F the inhibition was 2.8% (inactive).
With CC(C)(C)c1ccc(CSc2nnc(-c3cccs3)o2)cc1 the inhibition was -21.4% (inactive).
Cc1nc(=O)c(-c2ccccc2)c(C)n1-c1ccc(Br)cc1 was tested, and the inhibition was -29.2% (inactive).
COc1ccc(-n2c(SCC(=O)Nc3ccc(C)c(Cl)c3)nc3ccccc3c2=O)cc1 was tested, and the inhibition was -1.63% (inactive).
O=C(CSc1nc2ccccc2n1Cc1ccccc1)NNC(=S)Nc1ccccc1 was tested, and the inhibition was 4.68% (inactive).
In the case of Cc1cc(OCCCC(=O)NCCN2C(=O)S/C(=C\c3cccnc3)C2=O)ccc1Cl, the inhibition is reported as -14.1% (inactive).
With CCOc1cc(/C=C(/C#N)c2ccc(Cl)cc2)cc(Cl)c1OCC(=O)O the inhibition was 56.9% (active).
CCOc1ccc(NC(=S)NC(=O)/C=C/c2ccc(OC)cc2)c([N+](=O)[O-])c1 was tested, and the inhibition was 95.6% (active).
With CCOC(=O)CNc1nc(Cl)nc(Nc2ccc(OC)cc2OC)n1 the inhibition was -23.9% (inactive).
Cc1ccc(-c2cn3cc(C)ccc3n2)cc1 was tested, and the inhibition was 72.6% (active).
CC1=CC(C)(C)Nc2ccc(OC(=O)CN3C(=O)C4CCCCC4C3=O)cc21 (stereo not given) was tested, and the inhibition was 52.7% (active).
In the case of CCOC(=O)[C@]12CCCC=C1N(Cc1ccc(OC)cc1)C(=O)[C@@H]2CC(=O)NCc1cccs1, the inhibition is reported as 7.23% (inactive).
CC1(C)CC(N2CCN(C(c3ccccc3)c3ccccc3)CC2)=CC(=[N+]2CCCCC2)C1 was tested, and the inhibition was 24.5% (inactive).
For COc1ccc(OC)c(NC(=O)c2cc(-c3cc(F)ccc3OCC3CCCO3)n[nH]2)c1 (stereo not given), the inhibition was 75.3% (active).
Clc1ccc(C(Cn2ccnc2)OCc2ccsc2Cl)c(Cl)c1 (stereo not given) was tested, and the inhibition was 7.22% (inactive).
With COc1ccc(-c2cc(-c3nnc(SCc4ccc([N+](=O)[O-])cc4)n3N)[nH]n2)cc1 the inhibition was -26.2% (inactive).
For O=C1C=C(c2ccccc2)CCC1, the inhibition was -5.31% (inactive).
With CCOC(=O)C1=C(CC)Nc2ccccc2N=C1N the inhibition was 12.5% (inactive).
In the case of Cc1cccc(CS(=O)(=O)c2ncc(Cl)c(C(=O)Nc3ccc(F)cc3)n2)c1, the inhibition is reported as 62.1% (active).
In the case of CCNC(=S)N1CCC(c2nc3cc(C)c(C)cc3[nH]2)CC1, the inhibition is reported as -32.6% (inactive).
With Cc1nc(N)nc(SCc2ccc([N+](=O)[O-])cc2)c1N the inhibition was -3.96% (inactive).
With CCOC(=O)N1CCN(C(=O)C[C@H]2C[C@@]3(C(=O)OC)C(=C[C@H](C(C)(C)C)O[C@@H]3C)N(Cc3ccc(Cl)cc3Cl)C2=O)CC1 the inhibition was 23.9% (inactive).
In the case of Cc1cccc(NC(=O)c2cc3c(C)nn(-c4ccccc4)c3s2)c1, the inhibition is reported as 0.27% (inactive).
Cc1nnc(SCC(=O)N2c3ccccc3C(C)(c3ccc(Cl)cc3)CC2(C)C)s1 (stereo not given) was tested, and the inhibition was -11.4% (inactive).
With COc1ccccc1CNC(=O)C1CCN(S(=O)(=O)c2ccc3c(c2)OCCO3)CC1 the inhibition was -1.43% (inactive).
Cc1nnc(NC(=O)CSc2nccn2-c2cccc(C)c2C)s1 was tested, and the inhibition was -5.88% (inactive).
In the case of CC(C)(C)C(c1nc2ccccc2[nH]1)n1c(Cc2csc3ccccc23)nc2ccccc21 (stereo not given), the inhibition is reported as -15% (inactive).
For COCCn1c(C)cc(C(=O)COC(=O)CNC(=O)c2ccco2)c1C, the inhibition was -9.66% (inactive).
In the case of COC(=O)c1ccc(CN2C(=O)[C@]3(OCCC=C[C@H]3C)c3c(Br)cccc32)cc1, the inhibition is reported as 4.53% (inactive).
With COC(=O)C1=C(C)N(Cc2cccc(C(F)(F)F)c2)C(=NCc2cccc(C(F)(F)F)c2)NC1c1ccccc1C(F)(F)F (stereo not given) the inhibition was -30.7% (inactive).
With C=CCn1c(C)cc(C2=NNC(=NCC)SC2)c1C the inhibition was 84.4% (active).
In the case of O=C(Nc1ccc(N2CCCCC2)cc1)c1cc(S(=O)(=O)N2CCOCC2)ccc1F, the inhibition is reported as 10.1% (inactive).
COc1ccc(S(=O)(=O)Nc2ccc(F)cc2)c(C)c1C was tested, and the inhibition was -27.1% (inactive).
Cc1cc(Nc2ccccc2)n(C(=O)c2ccc(N)cc2)n1 was tested, and the inhibition was 62% (active).
Cc1cccc(C(=O)Nc2c(-c3ccc(F)cc3)nc3ncccn23)c1 was tested, and the inhibition was 16.3% (inactive).
Cc1c(C(C)c2ccccc2O)[nH]c2ccccc12 (stereo not given) was tested, and the inhibition was -18.6% (inactive).
With O=c1oc2ccccc2cc1-c1cn(-c2ccccc2)c(=S)[nH]1 the inhibition was 80.4% (active).
With O=C1NC(c2ccccc2)CCC1(Cl)Cl (stereo not given) the inhibition was -13.7% (inactive).
C=CCOc1ccc(/C=C2\SC(=S)N(CCC(=O)O)C2=O)cc1 was tested, and the inhibition was 85.7% (active).
For O=C(COC(=O)CN1C(=O)C2CCCCC2C1=O)Nc1ccc(F)c(F)c1F (stereo not given), the inhibition was -13.3% (inactive).
For CCOC(=O)C1C(=O)C=C(c2ccc(OC)cc2)CC1c1ccco1 (stereo not given), the inhibition was -4.74% (inactive).
C=CCN1[C@@H](Cc2ccccc2)COc2cccc(N3CCSCC3)c2S1(=O)=O was tested, and the inhibition was 10.1% (inactive).
For CC(c1ccc(N)cc1)c1cn(C)c2ccccc12 (stereo not given), the inhibition was -4.44% (inactive).
For COc1ccc(OC)c(CNC(=O)c2cc(=O)[nH]c3ccc(S(=O)(=O)N4CCCC4)cc23)c1, the inhibition was -15.1% (inactive).
CC(CCN1CCC(C(O)(c2ccccc2)c2ccccc2)CC1)Oc1ccc(Cl)cc1 (stereo not given) was tested, and the inhibition was -21.2% (inactive).
For O=S1(=O)c2ccc(Br)cc2OC[C@@H](Cc2ccccc2)N1Cc1cn(Cc2ccco2)nn1, the inhibition was -13.6% (inactive).
In the case of CCOC(=O)[C@]12CCCCC/C=C\1N(Cc1ccc(OC)cc1)C(=O)[C@H]2CC(=O)NCc1ccc(C)o1, the inhibition is reported as -22.3% (inactive).
O=C(Nc1nc2ccc(Cl)cc2s1)c1cc(-c2ccc(Cl)cc2)nc2ccccc12 was tested, and the inhibition was -2.88% (inactive).
With COc1ccc2c(c1)CN1CN(CCc3ccccc3)S(=O)(=O)CC21 (stereo not given) the inhibition was 5.4% (inactive).
With Cc1ccc(NC(=O)c2cc(C)nn2-c2ccccc2)c(C)c1 the inhibition was 4.89% (inactive).
With C=CCNC(=O)c1sc(SC)cc1-c1ccc(Cl)cc1 the inhibition was 3.88% (inactive).
COC(=O)C1=C(C)N(Cc2cccc(C(F)(F)F)c2)C(=NCc2ccccc2)NC1c1ccc(Cl)cc1 (stereo not given) was tested, and the inhibition was -0.5% (inactive).
For COc1ccc(CN2C(=O)N3Cc4cc(OC)ccc4C3CS2(=O)=O)cc1 (stereo not given), the inhibition was 15.8% (inactive).
For CCOC(=O)C1CCCN(C(=O)c2cccc3ccccc23)CC1 (stereo not given), the inhibition was 7.84% (inactive).
For COc1ccc(Nc2ncnc3ccc(Br)cc23)c(OC)c1, the inhibition was 86.6% (active).
In the case of Cc1ccc(-n2c(SCC(=O)Nc3cccc4ccccc34)nnc2-c2ccco2)cc1, the inhibition is reported as -19.3% (inactive).
For CC(C)N1CCCCC(NC(=O)C(C)(C)C)C1=O (stereo not given), the inhibition was 11.4% (inactive).
In the case of CC1(C)CC(=O)c2sc(N)nc2C1, the inhibition is reported as 3.79% (inactive).
For CCNc1nc(NC(C)C)nc(OCCOC(=O)c2ccccc2)n1, the inhibition was -5.88% (inactive).
With C[C@H]1CCC/C=C/C(=O)c2c(O)cc(O)cc2CC(=O)O1 the inhibition was 64.6% (active).
CCCCOCCCNC(=O)C[C@H]1C[C@@]2(C(=O)OC)C(=C[C@H](COCc3ccccc3)O[C@@H]2C)N(Cc2cccc3ccccc23)C1=O was tested, and the inhibition was 6.59% (inactive).
Clc1ccc(Cl)c(Oc2ccc(Oc3nc(Cl)ccc3Cl)cc2)n1 was tested, and the inhibition was -10% (inactive).
For CC1(C)Cc2c(sc3nc(SCC(=O)NCc4ccccc4)n(-c4ccccc4)c(=O)c23)CS1, the inhibition was -9.11% (inactive).
In the case of Cc1ccsc1C(=O)OCC(=O)c1cc(C)n(CC2CCCO2)c1C (stereo not given), the inhibition is reported as 73.2% (active).
For COc1cccc(CN2CCN(Cc3ccc4cccc(F)c4n3)CC2CCO)c1 (stereo not given), the inhibition was -4.49% (inactive).
For CC(=O)Nc1ccc(S(=O)(=O)Nc2ccc(N3CCCCC3)cc2)cc1, the inhibition was 63.2% (active).
CCCCn1c(N)c(N(Cc2ccccc2OC)C(=O)COc2cc(C)ccc2Cl)c(=O)[nH]c1=O was tested, and the inhibition was -2.7% (inactive).
CCOC(=O)C1=C(c2ccc(OC)cc2)C(=O)c2ccccc2C1=O was tested, and the inhibition was 73.8% (active).
For Cc1sc2ncn(CC(=O)NCCCC(=O)NCc3ccc(F)cc3)c(=O)c2c1C, the inhibition was -10.8% (inactive).
With COc1ccc(/C=C2/SC(=O)N(CCCCCC(=O)Nc3ccccc3C(=O)O)C2=S)cc1 the inhibition was 58.3% (active).
In the case of COc1ccc(S(=O)(=O)N2CCc3ccccc32)cc1C(=O)Nc1cc(S(C)(=O)=O)ccc1Cl, the inhibition is reported as -10.2% (inactive).
In the case of COc1ccc(C2=CN(Cc3ccccc3)C(c3ccc(OC)cc3)CC2=O)cc1 (stereo not given), the inhibition is reported as 12.8% (inactive).
With Cc1cc(N2CCN(C(=O)OC(C)(C)C)C[C@H]2C)ccc1N1CCN(Cc2ccccc2)[C@H](C)C1 the inhibition was -2.83% (inactive).
With C=CCN1C(=O)[C@H](CC(=O)NCCCN2CCCC2=O)[C@@]2(C(=O)OCC)CCCC=C12 the inhibition was -13.7% (inactive).
With CCOC(=O)[C@@]12CN(C(=O)OC(C)(C)C)CC=C1N(Cc1ccc(OC)cc1)C(=O)[C@H]2CC(=O)NCc1ccc(OC)c(OC)c1 the inhibition was -4.35% (inactive).
CCCc1nc(SCC(=O)N2CCCC2)c2c(=O)n(C)c(=O)n(C)c2n1 was tested, and the inhibition was 2.56% (inactive).
For C/C=C/c1ccc(OCC(O)CN2CCCCCCC2)c(OC)c1 (stereo not given), the inhibition was 11.7% (inactive).
In the case of C=CC1C(OC2OC(CO)C(O)C(O)C2O)OC=C(C(=O)OC)C1CC1CC(=O)CC(CC(=O)CCc2ccc(O)cc2)O1 (stereo not given), the inhibition is reported as -3.45% (inactive).
O=C1NC(c2ccccc2)Cc2ccncc21 (stereo not given) was tested, and the inhibition was 58.9% (active).
In the case of OCCCNc1nccc(-c2cc(Nc3cccc(Cl)c3)ncn2)n1, the inhibition is reported as 56.3% (active).
In the case of COc1cccc(NC(=O)N(C)C[C@@H]2OCc3cn(nn3)CCCC(=O)N([C@@H](C)CO)C[C@H]2C)c1, the inhibition is reported as -2.21% (inactive).
C=CCn1c(SCC(N)=O)nnc1-c1ccccc1OC was tested, and the inhibition was -9.59% (inactive).
For COc1ccc(N2CCN(CCNS(=O)(=O)c3ccc([N+](=O)[O-])cc3)CC2)cc1, the inhibition was 9.36% (inactive).
